Among all 31,000 compounds or so, about 360 (1.2%) were called active. No rule for the calls is given here. What follows is part of a selection rich in actives, with near analogues and random picks from the rest.
target: DNA-binding protein inhibitor ID-4 (Homo sapiens) (UniProt P47928); assay: PubChem AID 624137; conditions: small molecule microarray, Flag-ID4 binding, fluorescence F/B;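 also: a binder raises fluorescence above local background on the spot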
Sequence (P47928 whole entry, looked up): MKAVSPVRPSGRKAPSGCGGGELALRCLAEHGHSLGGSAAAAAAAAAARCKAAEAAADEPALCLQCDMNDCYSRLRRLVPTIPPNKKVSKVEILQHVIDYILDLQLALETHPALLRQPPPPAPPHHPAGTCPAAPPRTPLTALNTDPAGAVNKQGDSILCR

Structure (SMILES)	outcome
Cc1cc2oc(C(=O)Nc3sc4c(c3C(=O)NCc3ccco3)CCC4)c(C)c2cc1C	active
CO[C@@H]1CN(C)C(=O)c2cc(NC(=O)c3ccccc3F)ccc2OC[C@@H](C)N(CC2CC2)C[C@H]1C	inactive
Cc1ccc(-c2cnc3c(c2)C(=O)N([C@H](C)CO)C[C@@H](C)[C@@H](CN(C)C(=O)CN(C)C)O3)cc1	inactive
C[C@H](CO)N1C[C@H](C)[C@H](CN(C)C(=O)c2ccncc2)Oc2cc(C#CC3(O)CCCC3)ccc2S1(=O)=O	inactive
CC(C)CC#Cc1cnc2c(c1)C(=O)N([C@H](C)CO)C[C@H](C)[C@@H](CN(C)Cc1ccccc1C(=O)O)O2	inactive
O=C(C[C@@H]1C=C[C@H](NC(=O)Nc2ccccc2F)[C@H](CO)O1)NCc1ccc(F)cc1	inactive
CN(C)c1ccc2c(c1)[C@@H]1C[C@@H](CC(=O)NCc3ccccn3)O[C@H](CO)[C@@H]1O2	inactive
C[C@@H]1CN([C@@H](C)CO)C(=O)c2cc(Br)cnc2O[C@@H]1CN(C)C(=O)C1CCCCC1	inactive
O=C(NCC[C@H]1CC[C@@H](NC(=O)C2CCCCC2)[C@@H](CO)O1)c1ccc(F)cc1	inactive
C[C@@H]1CN([C@H](C)CO)C(=O)c2cc(C#CC3CCCC3)cnc2O[C@H]1CN(C)S(C)(=O)=O	inactive
COc1ccc(CN(C)C[C@@H]2Oc3ccc(NC(=O)Nc4ccc5c(c4)OCO5)cc3CC(=O)N([C@H](C)CO)C[C@H]2C)cc1	active
C[C@H](CO)N1C[C@H](C)[C@@H](CN(C)C)Oc2ncc(-c3cccc(F)c3)cc2C1=O	inactive
C[C@H](CO)N1C[C@H](C)[C@H](CN(C)Cc2ccccc2)Oc2ncc(-c3ccccc3)cc2C1=O	inactive
C[C@H]1CN([C@@H](C)CO)S(=O)(=O)c2ccc(-c3cccc(F)c3)cc2O[C@@H]1CN(C)C	inactive
COc1ccc(CNC(=O)C[C@@H]2C=C[C@@H](NC(=O)c3ccc4c(c3)OCO4)[C@@H](CO)O2)cc1	inactive
COc1ccccc1-c1cnc2c(c1)C(=O)N([C@H](C)CO)C[C@H](C)[C@H](CN(C)Cc1cccnc1)O2	inactive
CCCNC(=O)C[C@@H]1C[C@@H]2c3cc(N(C)C)ccc3O[C@@H]2[C@H](CO)O1	inactive
O=C(C[C@@H]1C=C[C@H](NC(=O)CCN2CCCCC2)[C@H](CO)O1)NCc1ccc(Cl)c(Cl)c1	inactive
COc1ccccc1-c1ccc2c(c1)O[C@H](CN(C)C(=O)c1cccnc1)[C@@H](C)CN([C@H](C)CO)S2(=O)=O	inactive
O=C(C[C@@H]1CC[C@H](NC(=O)C2CC2)[C@H](CO)O1)NCc1ccccc1Cl	inactive
COc1cccc(-c2ccc3c(c2)O[C@H](CN(C)Cc2ccncc2)[C@H](C)CN([C@H](C)CO)S3(=O)=O)c1	inactive
C[C@@H]1CN([C@H](C)CO)C(=O)c2cc(C#CCC3CCCC3)cnc2O[C@H]1CN(C)C(=O)c1cnccn1	inactive
COc1ccc(CN(C)C[C@H]2Oc3ccc(NC(=O)Cc4ccccc4)cc3CC(=O)N([C@@H](C)CO)C[C@@H]2C)cc1	inactive
CCCN(C)C[C@@H]1Oc2cc(C#CC3CCCCC3)ccc2S(=O)(=O)N([C@@H](C)CO)C[C@@H]1C	inactive
C[C@H](CO)N1C[C@H](C)[C@H](CN(C)C)Oc2cc(C#CC3CC3)ccc2S1(=O)=O	inactive
O=C(c1cccc(S(=O)(=O)N2CCOCC2)c1)N(Cc1ccccc1)c1ccccn1	inactive
O=C(C[C@H]1CC[C@H](NC(=O)C2CCC2)[C@@H](CO)O1)NCCCN1CCOCC1	inactive

Structure (SMILES)	outcome
COc1ccc(CN(C)C[C@@H]2Oc3ccc(NC(=O)Nc4ccc(OC)cc4)cc3CC(=O)N([C@H](C)CO)C[C@H]2C)cc1	inactive
C[C@@H]1CN([C@@H](C)CO)S(=O)(=O)c2ccc(-c3cccc(C#N)c3)cc2O[C@@H]1CN(C)Cc1cccc(F)c1	inactive
CC(C)NC(=O)N(C)C[C@@H]1Oc2ccc(N(C)C)cc2C(=O)N([C@@H](C)CO)C[C@H]1C	inactive
O=C(C[C@@H]1C=C[C@@H](NC(=O)Nc2cccc(F)c2)[C@H](CO)O1)NCC1CCCCC1	inactive
C[C@@H]1CN([C@@H](C)CO)S(=O)(=O)c2ccc(C#CCC3CCCC3)cc2O[C@@H]1CN(C)C	inactive
COC(=O)C[C@@H]1C[C@H]2c3cc(NC(=O)NC4CCCC4)ccc3O[C@H]2[C@H](CO)O1	inactive
C[C@H]1CN([C@@H](C)CO)C(=O)c2ccccc2-c2ccccc2CO[C@@H]1CN(C)C(=O)CCN(C)C	inactive
CNC[C@H]1Oc2ncc(-c3ccccc3F)cc2C(=O)N([C@H](C)CO)C[C@H]1C	inactive
COc1cccc(S(=O)(=O)N[C@H]2C=C[C@H](CC(=O)NC3Cc4ccccc4C3)O[C@H]2CO)c1	inactive
O=C(C[C@@H]1C[C@H]2c3cc(NC(=O)C4CCOCC4)ccc3O[C@H]2[C@H](CO)O1)NCc1ccc2c(c1)OCO2	inactive
COCC#Cc1ccc2c(c1)O[C@H](CN(C)CC1CC1)[C@H](C)CN([C@H](C)CO)S2(=O)=O	inactive
C[C@@H]1CN([C@@H](C)CO)S(=O)(=O)c2ccc(C#C[C@@H](C)O)cc2O[C@@H]1CN(C)C(=O)CN(C)C	inactive
O=C(C[C@H]1C=C[C@@H](NC(=O)CC2CC2)[C@H](CO)O1)NCc1ccc(-c2ccccc2)cc1	inactive
Cc1noc(C)c1NC(=O)N[C@H]1CC[C@H](CC(=O)N2CCCCC2)O[C@@H]1CO	inactive
COc1ccccc1S(=O)(=O)N[C@@H]1C=C[C@H](CC(=O)N2CCOCC2)O[C@@H]1CO	inactive
CCCN(C)C[C@@H]1OCc2cnnn2CCCC(=O)N([C@H](C)CO)C[C@@H]1C	inactive
O=C(Cc1ccccc1)N[C@H]1C=C[C@H](CC(=O)N2CCCCC2)O[C@@H]1CO	inactive
CCCN(C)C[C@@H]1Oc2cc(-c3cccc(C#N)c3)ccc2S(=O)(=O)N([C@@H](C)CO)C[C@@H]1C	inactive
O=C(C[C@H]1C=C[C@H](NS(=O)(=O)c2ccc(F)cc2)[C@H](CO)O1)NCc1ccncn1	inactive
C/C=C/c1cnc2c(c1)C(=O)N([C@@H](C)CO)C[C@@H](C)[C@@H](CN(C)S(=O)(=O)c1ccccc1F)O2	inactive
C[C@H](CO)N1C[C@H](C)[C@H](CN(C)C(=O)C2CC2)OCc2ccccc2-c2ccccc2C1=O	inactive
Cc1ccccc1-c1ccc2c(c1)O[C@H](CN(C)C)[C@@H](C)CN([C@H](C)CO)S2(=O)=O	inactive
COc1ccccc1-c1cnc2c(c1)C(=O)N([C@@H](C)CO)C[C@@H](C)[C@H](CN(C)Cc1cccnc1)O2	inactive
Cc1ccc(-c2ccc3c(c2)O[C@H](CN(C)C)[C@@H](C)CN([C@@H](C)CO)S3(=O)=O)cc1	inactive
N#Cc1c(NC(=O)C2CC(Cl)=CCC2C(=O)O)sc2c1CCC2 (stereo not given)	active
C[C@H]1CN([C@@H](C)CO)C(=O)c2cc(Br)cnc2O[C@@H]1CN(C)C(=O)c1ccccc1F	inactive
CCn1c(SCC(=O)Nc2sc3c(c2C#N)CCCC3)nnc1-c1ccccc1O	active

Structure (SMILES)	outcome
CC(C)CC#Cc1cnc2c(c1)C(=O)N([C@@H](C)CO)C[C@H](C)[C@@H](CN(C)C(=O)c1cccc(F)c1)O2	inactive
CN(C)C(=O)C[C@H]1CC[C@@H](NC(=O)Nc2cccc(F)c2)[C@H](CO)O1	inactive
O=C(OCCN1CCCCC1)c1cccc(COc2ccc3ccccc3c2)c1	inactive
O=C(CSc1nccc(=O)[nH]1)Nc1cccc(Br)c1	inactive
O=C(C[C@@H]1C[C@@H]2c3cc(NS(=O)(=O)c4ccc(F)cc4)ccc3O[C@@H]2[C@@H](CO)O1)N1CCOCC1	inactive
C[C@H](CO)N1C[C@H](C)[C@H](CN(C)C)Oc2cc(C#Cc3ccccc3F)ccc2S1(=O)=O	inactive
COc1cccc(/C=C(\C#N)C(=O)Nc2c(C)n(C)n(-c3ccccc3)c2=O)c1	inactive
C[C@@H]1CN([C@H](C)CO)C(=O)c2cc(C#Cc3cccc(F)c3)cnc2O[C@H]1CN(C)Cc1ccccn1	inactive
C[C@@H]1CN([C@H](C)CO)C(=O)c2cc(Br)cnc2O[C@@H]1CN(C)C(=O)C1CC1	inactive
O=C(C[C@@H]1CC[C@H](NC(=O)Nc2cc(F)ccc2F)[C@H](CO)O1)NCc1ccncn1	inactive
CCOC(=O)c1c(NC(=O)C(C)Oc2ccc3c(C)cc(=O)oc3c2)sc2c1CCC2 (stereo not given)	inactive
CCC(=O)N(C)C[C@@H]1Oc2ncc(C#Cc3ccccc3)cc2C(=O)N([C@@H](C)CO)C[C@H]1C	inactive
C[C@@H]1CN([C@H](C)CO)S(=O)(=O)c2ccc(-c3ccccc3)cc2O[C@@H]1CN(C)CC1CC1	inactive
COc1ccc(NC(=O)Cc2nc(-c3cc4ccccc4oc3=O)cs2)cc1	inactive
CN1CCN(C(=O)C[C@H]2CC[C@@H](NC(=O)c3ccc4c(c3)OCO4)[C@H](CO)O2)CC1	inactive
CCNC(=O)C[C@@H]1CC[C@H](NC(=O)C2CCC2)[C@@H](CO)O1	inactive
O=C(N[C@@H]1CC[C@@H](CC(=O)N2CCc3ccccc3C2)O[C@H]1CO)C1CCC1	inactive
O=C(CN1C(=O)c2ccccc2S1(=O)=O)Nc1ccc(F)c(F)c1	inactive
COC(=O)c1ccccc1NC(=O)CN(c1ccc2c(c1)OCCO2)S(C)(=O)=O	inactive
COc1ccccc1-c1cnc2c(c1)C(=O)N([C@@H](C)CO)C[C@H](C)[C@H](CN(C)C(=O)c1ccncc1)O2	inactive
CCC(=O)N(C)C[C@H]1Oc2ncc(-c3ccc(C)cc3)cc2C(=O)N([C@@H](C)CO)C[C@@H]1C	inactive
C[C@@H]1CN([C@H](C)CO)S(=O)(=O)c2ccc(-c3cccc(C#N)c3)cc2O[C@@H]1CN(C)C(=O)Nc1ccccc1F	active
COc1cc(S(=O)(=O)NCCN2CCOCC2)ccc1Br	inactive
C[C@@H]1CN([C@@H](C)CO)C(=O)c2cc(-c3ccccc3F)cnc2O[C@@H]1CN(C)Cc1cccc(F)c1	inactive
O=C(C[C@H]1CC[C@@H](NC(=O)c2ccncc2)[C@@H](CO)O1)NCC1CC1	inactive
O=C(C[C@@H]1CC[C@H](NC(=O)C2CCC2)[C@@H](CO)O1)NC1CCCCC1	inactive
